# Assay results from PubChem BioAssay.
# Where “and” joins values, the source holds several entries; their conditions need not be identical. Identical values can stand only once. Calls of active or inactive are those of the source.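 The calls were made as follows: active = mean z-score across replicates of 1.96 or higher in either the MELAS or the Rieske mutant cell line; inactive = the rest.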 Numbered stars: 1 amine (or outer) side, 2 acyl side, 3 side chain; on linkers, the order of the positions; unused ones are H or OH. Bridge positions count the residues as written; N and C are the ends. Square brackets hold non-standard residues; d marks the D form. Peptide text beside a SMILES is read from it. * marks the point of attachment. X4 = NC1=N[C@@H]([C@H](N[*:1])C(=O)[*:2])C[C@H](O)N1; ΔAla(Z-3-ureido) = NC(=O)N/C=C(\N)C(=O)O; β3hOrn = NCCC[C@H](N)CC(=O)*; Dap = NC[C@H](N)C(=O)O
# Experiment: sensitizers of A549 cells to miR-34 induction, primary screen, imaging, A549 dox-inducible miR-34, nuclei and caspase counts (AID 1347080)
# Settings: A549 miR-34 inducible, Hoechst nuclei count, 48 h; measured here: total cells without miR-34 induction
# Also: test concentration not given here.
row,Compound,cell count
1,O=c1c(-c2ccc(O)cc2)coc2cc(OC3OC(CO)C(O)C(O)C3O)ccc12 (stereo unspecified),5490
2,COc1ccc2nc(Cn3cnc4cc(F)ccc4c3=O)[nH]c2c1,8840
3,O=C1CN(c2ncnc3nc[nH]c23)CCN1Cc1cccc(F)c1,9720
4,Cc1cccc(C)c1OCC(=O)O,9510
5,O=c1c2nccnc2ncn1Cc1scnc1-c1ccccc1,9940
6,CC(C)[N+]1(C)[C@@H]2CC[C@H]1CC(OC(=O)C(CO)c1ccccc1)C2 (stereo partly specified),11500
7,NCCC[C@H](N)CC(=O)N[C@H]1CNC(=O)[C@H]([C@H]2C[C@H](O)NC(N)=N2)NC(=O)/C(=C/NC(N)=O)NC(=O)[C@H](CO)NC(=O)[C@H](CO)NC1=O (β3hOrn-[Dap]SS[ΔAla(Z-3-ureido)][X4]; lactam 1-C),9470
8,O=C(O)c1ccccc1C(=O)O,9850
9,Cc1ccc(NC(=O)c2ccc(CN3CCN(C)CC3)cc2)cc1Nc1nc(-c2cccnc2)cs1,6420
10,CC(=O)NCC1CN(c2ccc(N3CCOCC3)c(F)c2)C(=O)O1 (stereo unspecified),7500 and 7630
11,NCc1ccccc1CC(=O)N[C@@H]1C(=O)N2C(C(=O)O)=C(CSc3nnnn3CC(=O)O)CS[C@H]12,8670
12,CO[C@H]1C[C@H](O[C@H]2[C@H](C)[C@@H](O[C@@H]3O[C@H](C)C[C@H](N(C)C)[C@H]3OC(C)=O)[C@@H](C)C[C@@]3(CO3)C(=O)[C@H](C)[C@@H](OC(C)=O)[C@@H](C)[C@@H](C)OC(=O)[C@@H]2C)O[C@@H](C)[C@@H]1OC(C)=O,10100 and 10200
13,C[C@]12CC[C@H]3c4ccc(O)cc4CC[C@H]3[C@@H]1CCC2=O,8340
14,CO[C@@]1(NC(=O)C2SC(=C(C(N)=O)C(=O)O)S2)C(=O)N2C(C(=O)O)=C(CSc3nnnn3C)CS[C@@H]21 (stereo partly specified),9980
15,C[C@@H]1CCC[C@H](C)N1NC(=O)c1ccc(Cl)c(S(N)(=O)=O)c1,10400 and 11000
16,CC1(C)S[C@@H]2[C@H](NC(=O)[C@H](NC(=O)N3CCNC3=O)c3ccccc3)C(=O)N2[C@H]1C(=O)O,10100
17,O=C(O)CNC(=O)c1cccc(O)c1,9760
18,COc1cc(N(C)CC2COc3ccccc3O2)nc(N)n1 (stereo unspecified),4140
19,Cc1nc2ccc(-c3ncnc4sccc34)cc2c(=O)[nH]1,10600
20,CC(C)C1=NOC(c2nc(-c3cccc4ccccc34)no2)C1 (stereo unspecified),9200
21,O=C(NCC1(c2nc(-c3ccccc3)cs2)CCOCC1)c1cccc(-c2noc(C(F)(F)F)n2)c1,7920
22,N#Cc1ccc2[nH]cc(CCCCN3CCN(c4ccc5oc(C(N)=O)cc5c4)CC3)c2c1,6650
23,CCN(Cc1nccn1C)C(=O)c1cc(-c2cnc(C)nc2)nc2cc(F)ccc12,10200
24,COc1ccc(CC(C)NCC(O)c2ccc(O)c(NC=O)c2)cc1 (stereo unspecified),11200 and 8180
25,NS(=O)(=O)c1ccc(C(=O)NCCn2cccn2)cc1,10100
26,Cc1c(OCC(F)(F)F)ccnc1C[S@@](=O)c1nc2ccccc2[nH]1,7370

# Experiment: survival rescue of mitochondrial mutant cells in low glucose, primary screen, MELAS cybrids, Rieske KO mouse fibroblasts, CellTiter-Glo (AID 1508586);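 also: z relative to plate mean and SD of compound and empty wells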
# Settings: MELAS cybrid survival, CellTiter-Glo 48 h, stronger effect = higher value
row,Compound,z-score
1,CCOC(=O)O[C@]1(C(=O)COC(=O)CC)CC[C@H]2[C@@H]3CCC4=CC(=O)C=C[C@]4(C)[C@H]3[C@@H](O)C[C@@]21C,-0.565 (inactive)
2,O=C(O)CCc1c[nH]c2ccccc12,0.524 (inactive)
3,NC[C@H]1O[C@H](O[C@H]2[C@H](O)[C@@H](O[C@H]3O[C@H](CO)[C@@H](O)[C@H](N)[C@H]3O)[C@H](N)C[C@@H]2N)[C@H](O)[C@@H](O)[C@@H]1O,-0.387 (inactive)
4,CCOc1nc2cccc(C(=O)OCc3oc(=O)oc3C)c2n1Cc1ccc(-c2ccccc2-c2noc(=O)[nH]2)cc1,0.0175 (inactive)
5,CCOC(=O)NCCCC(=O)NCCc1ccccc1,-0.307 (inactive)
6,CCn1ncc(NC(=O)Cn2cc(-c3ncnc4ccsc34)cn2)n1,-0.432 (inactive)
7,C[C@@]1(c2nc3c(C(N)=O)cccc3[nH]2)CCCN1,-0.268 (inactive)
8,C[C@]12CC[C@@H]3c4ccc(OS(=O)(=O)O)cc4CC[C@H]3[C@@H]1CCC2=O,-0.105 (inactive)
9,CNc1nc(-c2cccc(OC)c2)ncc1F,0.0888 (inactive)
10,O=C1CN(c2ncnc3sccc23)CCN1Cc1cccc(F)c1,-0.104 (inactive)
11,CC(C)(O/N=C(\C(=O)N[C@@H]1C(=O)N2C(C(=O)[O-])=C(C[n+]3ccccc3)CS[C@H]12)c1csc(N)n1)C(=O)O,-0.0556 (inactive) and 0.494 (inactive)
12,COC(=O)CN1CCN(C(=O)Nc2n[nH]c(-c3ccco3)n2)CC1=O,0.382 (inactive)
13,Cn1c(=O)c2c(nc(N3CCNCC3)n2Cc2ccccc2)n(C)c1=O,-1.69 (inactive)
14,CO/N=C(\C(=O)N[C@@H]1C(=O)N2C(C(=O)O)=C(C[N+]3(C)CCCC3)CS[C@H]12)c1csc(N)n1,-1.62 (inactive)
15,O=c1c(-c2ccc(O)cc2)coc2cc(OC3OC(CO)C(O)C(O)C3O)ccc12 (stereo unspecified),0.694 (inactive)
16,COc1ccc2nc(Cn3cnc4cc(F)ccc4c3=O)[nH]c2c1,-0.0496 (inactive)
17,O=C1CN(c2ncnc3nc[nH]c23)CCN1Cc1cccc(F)c1,-0.258 (inactive)
18,Cc1cccc(C)c1OCC(=O)O,0.26 (inactive)
19,O=c1c2nccnc2ncn1Cc1scnc1-c1ccccc1,-0.26 (inactive)
20,CC(C)[N+]1(C)[C@@H]2CC[C@H]1CC(OC(=O)C(CO)c1ccccc1)C2 (stereo partly specified),-0.791 (inactive)

row,Compound,z-score
1,NCCC[C@H](N)CC(=O)N[C@H]1CNC(=O)[C@H]([C@H]2C[C@H](O)NC(N)=N2)NC(=O)/C(=C/NC(N)=O)NC(=O)[C@H](CO)NC(=O)[C@H](CO)NC1=O (β3hOrn-[Dap]SS[ΔAla(Z-3-ureido)][X4]; lactam 1-C),-0.695 (inactive)
2,O=C(O)c1ccccc1C(=O)O,-0.0339 (inactive)
3,Cc1ccc(NC(=O)c2ccc(CN3CCN(C)CC3)cc2)cc1Nc1nc(-c2cccnc2)cs1,-0.618 (inactive)
4,CC(=O)NCC1CN(c2ccc(N3CCOCC3)c(F)c2)C(=O)O1 (stereo unspecified),-0.285 (inactive)
5,NCc1ccccc1CC(=O)N[C@@H]1C(=O)N2C(C(=O)O)=C(CSc3nnnn3CC(=O)O)CS[C@H]12,0.404 (inactive)
6,CO[C@H]1C[C@H](O[C@H]2[C@H](C)[C@@H](O[C@@H]3O[C@H](C)C[C@H](N(C)C)[C@H]3OC(C)=O)[C@@H](C)C[C@@]3(CO3)C(=O)[C@H](C)[C@@H](OC(C)=O)[C@@H](C)[C@@H](C)OC(=O)[C@@H]2C)O[C@@H](C)[C@@H]1OC(C)=O,0.411 (inactive) and -0.389 (inactive)
7,C[C@]12CC[C@H]3c4ccc(O)cc4CC[C@H]3[C@@H]1CCC2=O,-0.223 (inactive)
8,CO[C@@]1(NC(=O)C2SC(=C(C(N)=O)C(=O)O)S2)C(=O)N2C(C(=O)O)=C(CSc3nnnn3C)CS[C@@H]21 (stereo partly specified),-0.492 (inactive)
9,C[C@@H]1CCC[C@H](C)N1NC(=O)c1ccc(Cl)c(S(N)(=O)=O)c1,0.52 (inactive) and -0.675 (inactive)
10,CC1(C)S[C@@H]2[C@H](NC(=O)[C@H](NC(=O)N3CCNC3=O)c3ccccc3)C(=O)N2[C@H]1C(=O)O,0.409 (inactive)
11,O=C(O)CNC(=O)c1cccc(O)c1,0.669 (inactive)
12,COc1cc(N(C)CC2COc3ccccc3O2)nc(N)n1 (stereo unspecified),0.477 (inactive)
13,Cc1nc2ccc(-c3ncnc4sccc34)cc2c(=O)[nH]1,0.107 (inactive)
14,CC(C)C1=NOC(c2nc(-c3cccc4ccccc34)no2)C1 (stereo unspecified),0.244 (inactive)
15,O=C(NCC1(c2nc(-c3ccccc3)cs2)CCOCC1)c1cccc(-c2noc(C(F)(F)F)n2)c1,0.0872 (inactive)
16,N#Cc1ccc2[nH]cc(CCCCN3CCN(c4ccc5oc(C(N)=O)cc5c4)CC3)c2c1,-0.594 (inactive)
17,CCN(Cc1nccn1C)C(=O)c1cc(-c2cnc(C)nc2)nc2cc(F)ccc12,-0.0942 (inactive)
18,COc1ccc(CC(C)NCC(O)c2ccc(O)c(NC=O)c2)cc1 (stereo unspecified),0.143 (inactive)
19,NS(=O)(=O)c1ccc(C(=O)NCCn2cccn2)cc1,-0.281 (inactive)
20,Cc1c(OCC(F)(F)F)ccnc1C[S@@](=O)c1nc2ccccc2[nH]1,-0.079 (inactive)
